Bioassay records from PubChem.
BoNT-F LC inh – BoNT/F light chain protease inhibitors, primary screen, biochemical, flow cytometry, MLPCN library; Botulinum neurotoxin type F light chain protease (Clostridium botulinum); Multiplex microsphere protease cleavage assay; inhibition, % at 10 µM; hit rate 0.22% among 360,000; AID 588497, 2011; in the data active means inhibition above about 35%, passing the limit was not always enough; inconclusive means no clear call, values can overlap the other calls
Autofluor counter – counter-screen for toxin protease inhibitors: compound fluorescence. compound autofluorescence counterscreen, microsphere flow cytometry; stronger effect = higher value. fluorescence intensity (no concentration beside the values). hit rate 3.1% among 360,000. AID 624483; in the data active means fluorescence intensity above about 16000; inconclusive means no clear call, values can overlap the other calls
BoNT-A LC inh2 – BoNT/A light chain protease inhibitors, primary screen, biochemical, flow cytometry, MLPCN library; hit rate 0.17% among 360,000; AID 588499, 2011; Botulinum neurotoxin type A light chain protease (Clostridium botulinum A str. ATCC 3502); multiplex microsphere protease substrate cleavage; inhibition, % at 10 µM
MazF activator – activators of E. coli MazEF toxin-antitoxin RNase, primary screen, biochemical, fluorescence, uHTS; Endoribonuclease toxin MazF (Escherichia coli (strain K12)), P0AE70; FAM/BHQ RNA-DNA oligo cleavage fluorescence, 5 h; activation, % at 20 µM; hit rate 0.32% among 350,000; AID 504720, 2011; in the data active means activation above about 50%
Target sequence (P0AE70 whole entry, looked up): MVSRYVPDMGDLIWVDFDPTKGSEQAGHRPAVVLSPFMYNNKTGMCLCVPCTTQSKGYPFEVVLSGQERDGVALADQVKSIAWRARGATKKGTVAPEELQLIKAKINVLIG
SSB-PriA inh – inhibitors of Klebsiella pneumoniae PriA binding to SSB C-terminal tail, primary screen, biochemical, AlphaScreen; AlphaScreen SSBct-PriA binding, biotinylated peptide; inhibition, % at 33 µM; hit rate 0.6% among 430,000; in the data active means inhibition mostly above about 37%, no sharp cut-off; inactive means mostly below about 20%
Anthrax LF inh2 – Bacillus anthracis LF protease inhibitors, primary screen, biochemical, multiplex microsphere, MLPCN library; inhibition, % at 10 µM; multiplex microsphere protease cleavage assay; Lethal factor (Bacillus anthracis), P15917; hit rate 0.12% among 360,000
Each line names hits and unclear results; the compound was inactive in the other large screens; ! = not confirmed by another sample. Sampled rows, rich in hits. Any-hit rate of the full collection: about 3.3%. Unless noted, no stated cut-off is given here; in the data, active means inhibition above about 30%; inconclusive means no clear call, values can overlap the other calls; inactive means below that.

CCCn1c(SCC(=O)Nc2ccc(NC(C)=O)cc2)nc2c1c(=O)n(C)c(=O)n2C	none
CC(=O)c1ccccc1N(C(=O)Cn1nnc2ccccc21)C(C(=O)NCC1CCCO1)c1ccc(N2CCOCC2)cc1 (configuration not stated)	none
CCNC(=S)NNC(=O)c1cc(CC(C)C)nc2ccccc12	Autofluor counter 22680, BoNT-A LC inh2 inconclusive
C=CCN1C(=O)/C(=C\C=C2\N(C)c3ccccc3C2(C)C)SC1=S	BoNT-A LC inh2 41
Cc1cc(C)n(Cc2ccc(NC(=O)c3c([N+](=O)[O-])c(C)nn3C)cc2)n1	Autofluor counter 21819
CC(C)(C)NC(=O)CSc1cccc2cccnc12	none (no result: BoNT-F LC inh, Autofluor counter, BoNT-A LC inh2, MazF activator, Anthrax LF inh2)
CCCSC(N)=NN=Cc1ccccc1O	none (no result: BoNT-F LC inh, Autofluor counter, BoNT-A LC inh2, MazF activator, Anthrax LF inh2)
COc1cccc(C(=O)NNC(=O)Cc2ccc([N+](=O)[O-])cc2)c1	none
Cc1ccc2c(c1)C(c1ccc(N3CCOCC3)cc1)=NNC(c1cccs1)=N2	Autofluor counter 20609
COC(=O)Cc1cc(=O)[nH]c(/N=C(\N)Nc2ccccc2)n1	Autofluor counter 21352 (no result: SSB-PriA inh)
O=C(c1ccc(-c2ccccc2)cc1)c1ccccc1C(=O)N1CCOCC1	Autofluor counter 22303
O=C(O)CN(Cc1ccccc1)S(=O)(=O)c1ccc(F)cc1	Autofluor counter 20545
CN1CCc2c(sc3c2C(=O)NC(c2ccco2)N3)C1 (configuration not stated)	Autofluor counter 18769
CCOc1ccc(NC(=O)CSc2nnc(-c3ccccn3)n2C)cc1	none
CCOC(=O)C1CCCN(C(=O)C(C)Oc2ccc(Cl)cc2Cl)C1 (configuration not stated)	Autofluor counter 22441, BoNT-A LC inh2 inconclusive
CCCN(CCO)Cc1cccc(Cl)c1	Autofluor counter 16966
O=C(CSc1nc2scc(-c3ccccc3Cl)c2c(=O)n1-c1ccccc1)N1CCOCC1	none (no result: BoNT-F LC inh, Autofluor counter, BoNT-A LC inh2, MazF activator, Anthrax LF inh2)
O=S1(=O)CC(O)C(NCc2ccccc2)C1 (configuration not stated)	none (no result: BoNT-F LC inh, Autofluor counter, BoNT-A LC inh2, MazF activator, Anthrax LF inh2)
COc1ccc(-n2c(NCCN(C)C)nc3sc4c(c3c2=O)CCCCC4)cc1	Autofluor counter 22405
COc1ccc(CCC(=O)N2CCN(C(=O)c3cnn4ccccc34)CC2)cc1	none (no result: BoNT-F LC inh, Autofluor counter, BoNT-A LC inh2, MazF activator, Anthrax LF inh2)
Cc1ccc(NC(=O)Cn2c(=O)oc3ccccc32)cc1C	none
CCc1cccc(CC)c1NC(=O)COC(=O)/C(C#N)=C/c1ccc(OC)cc1	MazF activator 124.2
O=C(Cn1cc(S(=O)(=O)Cc2cccc(C(F)(F)F)c2)c2ccccc21)N1CCCC1	none (no result: BoNT-F LC inh, Autofluor counter, BoNT-A LC inh2, MazF activator, Anthrax LF inh2)
CCn1cc(C(=O)NCc2ccc3c(c2)OCO3)c(=O)c2cc(S(=O)(=O)N(C)C)ccc21	none
O=C(CC1Sc2ccc(C(F)(F)F)cc2NC1=O)Nc1ccc(F)c(Cl)c1 (configuration not stated)	none (no result: BoNT-F LC inh, Autofluor counter, BoNT-A LC inh2, MazF activator, Anthrax LF inh2)
CC(Sc1ncc(-c2cccc(Br)c2)o1)C(=O)NCCc1ccccc1 (configuration not stated)	none (no result: BoNT-F LC inh, Autofluor counter, BoNT-A LC inh2, MazF activator, Anthrax LF inh2)
Cc1cc(C(=O)NCC2Cc3ccccc3CO2)c(C)o1 (configuration not stated)	none (no result: BoNT-F LC inh, Autofluor counter, BoNT-A LC inh2, MazF activator, Anthrax LF inh2)
CCOc1ccccc1-n1c(COc2ccc(C)cc2)nnc1SCC(N)=O	Autofluor counter 22748
COc1ccc(CN2CN(c3ccc(Cl)cc3)C(=O)N(n3cnnc3)C2)cc1	none
O=C(O)c1ccc(Sc2nnc(-c3cccc(Br)c3)o2)c([N+](=O)[O-])c1	Autofluor counter 22792, BoNT-A LC inh2 inconclusive
Cc1ccc(S(=O)(=O)N2CCCC(C(=O)NCc3ccco3)C2)cc1Cl (configuration not stated)	Autofluor counter 19976
Cc1nc2sc3c(NCc4ccco4)ncnc3c2c2c1COC(C)(C)C2	none
O=C(c1c[nH]c2ccccc12)N1CCC(CSCc2ccco2)CC1	SSB-PriA inh 35 (no result: BoNT-F LC inh, Autofluor counter, BoNT-A LC inh2, MazF activator, Anthrax LF inh2)
Cc1cc(C)n(C2CCCCC2OC(=O)CCc2ccccc2)n1 (configuration not stated)	BoNT-F LC inh inconclusive, BoNT-A LC inh2 inconclusive, Anthrax LF inh2 33
CCOc1ccccc1-n1c(N)c(C(N)=O)sc1=S	Autofluor counter 16402
COc1ccc(C(=O)OCC(=O)Nc2ccc(OC(F)F)cc2)c(OC)c1	Autofluor counter 16151
